T cruzi growth-1 = blocks T. cruzi growth in NIH3T3 culture; T. cruzi beta-gal in NIH3T3, GalScreen luminescence, 90 h; inhibition, % at 8.34 µM; 5.9% of 77,000 active; AID 624255;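 active = mean inhibition above about 93%, with at least 55% of replicates each passing it, limit read from the data, passing the limit was not always enough; inconclusive = only one of those two conditions holds; inactive = neither condition holds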
C diff growth = inhibitors of Clostridium difficile growth | Clostridium difficile clinical isolate growth, OD600, 24 h; hits give low values | growth activity, negative = inhibition, % at 16 µg/mL (by protocol) | 0.25% of 86,000 active | AID 1259249;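 active = mean growth activity at or below -80% and every replicate also at or below -80%; inconclusive = mean at or below -80% but some replicate above -80%; inactive = mean growth activity above -80%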;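 also: 0% = DMSO wells and -100% = levofloxacin 16 µg/mL wells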
T cruzi growth-2 = inhibitors of T. cruzi proliferation | shares compounds with T cruzi growth-1 | T. cruzi beta-gal in NIH3T3, GalScreen luminescence, 90 h | inhibition, % at 8.35 µM | 72% of 5,600 active | AID 651739;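 active = mean replicate inhibition above about 95% and at least 55% of replicates individually reaching it, limit read from the data; inconclusive = only one of the two criteria is met; inactive = neither criterion is met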
T cruzi growth-3 = Trypanosoma cruzi proliferation inhibition. shares compounds with T cruzi growth-1. T. cruzi beta-gal in NIH3T3, GalScreen luminescence, 90 h. inhibition, % at 2.09 µM. 21% of 5,600 active. AID 651740;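 active = mean inhibition above about 95%, with at least 55% of replicates also reaching it, limit read from the data; inconclusive = meets just one of the two conditions; inactive = meets neither condition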;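 also: plate controls were neutral control median for no effect and positive control median for full effect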
3T3 cytotox = NIH/3T3 (mouse) viability loss; shares compounds with T cruzi growth-1; NIH/3T3 viability, CellTiter-Glo ATP luminescence, 90 h; cytotoxicity (signal decrease), % at 8.35 µM; 14% of 5,600 active; AID 651742;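 active = mean signal decrease across replicates above about 35% based on untreated-well scatter, with enough replicates individually passing, limit read from the data; inconclusive = no rule stated though some were filed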;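 also: 0% = median of neutral control wells and 100% = median of positive control wells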
NIH3T3 tox 2 = cytotoxicity in mouse NIH/3T3 fibroblasts; shares compounds with T cruzi growth-1; NIH/3T3 viability, CellTiter-Glo ATP luminescence, 90 h; inhibition, % at 24.9 µM; 56% of 5,600 active;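 active = mean loss of cell viability signal at or above a set limit, and enough replicates individually reaching it; inconclusive = meets only the mean limit or only the replicate share; inactive = meets neither condition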;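 also: 0% = median of neutral control wells and 100% = median of positive control wells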
Starred values were filed as active, the others as inactive; ? = inconclusive; . = no result given; ! = not confirmed by another sample. The sample as a whole holds a higher share of hits than the screen did.

SMILES | T cruzi growth-1 | C diff growth | others
C[C@H]1CN([C@@H](C)CO)C(=O)c2cc(NC(=O)Cc3ccccc3)ccc2O[C@H]1CN(C)Cc1ccc(C(=O)Nc2ccccc2N)cc1 | ? | 2 | T cruzi growth-2=78;T cruzi growth-3=36;3T3 cytotox=7;NIH3T3 tox 2=?
C[C@@H](NC(=O)[C@H]1N[C@H]2c3ccc(-c4cncnc4)c(=O)n3C[C@H]2[C@@H]1CO)c1ccccc1 | 8 | 4
C/C=C/c1ccc2c(c1)O[C@@H](CN(C)C(=O)NC1CCCC1)[C@H](C)CN([C@H](C)CO)S2(=O)=O | . | -2
CCS(=O)(=O)N1CCCCN2[C@H](C1)[C@@H](c1ccc(-c3ccc(C(=O)N(C)C)cc3)cc1)[C@@H]2CO | 14 | -12
CCC(=O)N(C)C[C@@H]1[C@H](c2ccc(C3=CCCC3)cc2)[C@H](CO)N1C(=O)CC | 36 | 8
C[C@H](CO)N1C[C@H](C)[C@@H](CN(C)C(=O)C2CCC2)Oc2ncc(C#CCc3ccccc3)cc2C1=O | 78 | 2
Cc1noc(C)c1S(=O)(=O)Nc1cccc2c1O[C@H](CN(C)C(=O)Nc1ccc(C(F)(F)F)cc1)[C@H](C)CN([C@H](C)CO)C2=O | 49 | 8
Cc1noc(C)c1S(=O)(=O)N(C)C[C@H]1OCCCC[C@@H](C)Oc2ccc(NS(C)(=O)=O)cc2C(=O)N([C@@H](C)CO)C[C@@H]1C | -87 | 2
CC(C)C#Cc1cnc2c(c1)C(=O)N([C@@H](C)CO)C[C@@H](C)[C@@H](CN(C)C(=O)c1ccccc1F)O2 | 77 | -1
O=C(C[C@@H]1CC[C@H]2[C@@H](COC[C@@H](O)CN2Cc2ccc(Oc3ccccc3)cc2)O1)N1CCOCC1 | -10 | .
COc1ccc(CN(C)C[C@@H]2OCCCC[C@@H](C)Oc3ccc(NC(=O)NC(C)C)cc3C(=O)N([C@H](C)CO)C[C@@H]2C)cc1 | -37 | 2
COc1ccc(CN2CC3(CN(C(=O)C4CC4)C3)c3c(n(C)c4cc(OC)ccc34)[C@@H]2CO)cc1 | . | 8
COc1ccc(S(=O)(=O)Nc2ccc3c(c2)C(=O)N([C@H](C)CO)C[C@H](C)[C@H](CN(C)C(=O)Nc2ccc(F)cc2)O3)cc1 | 46 | 6
C[C@@H]1CN([C@H](C)CO)C(=O)c2c(c3ccccc3n2C)-c2ccccc2CO[C@@H]1CN(C)Cc1cccnc1 | 111* | -1 | T cruzi growth-2=109*;T cruzi growth-3=53;3T3 cytotox=1;NIH3T3 tox 2=51*
C[C@H](NC(=O)C[C@H]1CC[C@@H]2[C@H](COC[C@@H](O)CN2C(=O)Nc2cccc(F)c2)O1)c1ccccc1 | 30 | -5
COc1cccc(C#Cc2ccc3c(c2)O[C@H](CN(C)S(=O)(=O)c2ccccc2F)[C@H](C)CN([C@H](C)CO)S3(=O)=O)c1 | 130* | 6 | T cruzi growth-2=107*;T cruzi growth-3=107*;3T3 cytotox=8;NIH3T3 tox 2=38*!
C[C@H](O)C#Cc1ccc2c(c1)O[C@H](CN(C)CC1CC1)[C@@H](C)CN([C@@H](C)CO)S2(=O)=O | 11 | -7
N#Cc1cccc(-c2ccc([C@H]3[C@@H](CO)N4CCCCN(C(=O)Nc5cccc(F)c5)C[C@H]34)cc2)c1 | 81 | 38
COc1ccc(-c2ccc([C@@H]3[C@@H](CO)N(C(=O)NC4CCCC4)[C@H]3C#N)cc2)cc1 | ? | 8 | T cruzi growth-2=30;T cruzi growth-3=-5;3T3 cytotox=-2;NIH3T3 tox 2=-12
Cc1ccc(S(=O)(=O)Nc2ccc3c(c2)C(=O)N([C@@H](C)CO)C[C@H](C)[C@@H](CN(C)C(=O)Nc2ccc4c(c2)OCO4)OCCCC[C@@H](C)O3)cc1 | . | 0
C[C@H](CO)N1C[C@H](C)[C@@H](CN(C)Cc2ccc(F)cc2)Oc2cc(C#CC3CC3)ccc2S1(=O)=O | . | 15
O=C(NC[C@H]1CC[C@@H]2[C@@H](CN2C(=O)C2CCOCC2)O1)c1cccnc1 | . | -2
COc1ccc(CN(C)C[C@H]2OCCCC[C@@H](C)Oc3ccc(N(C)C)cc3C(=O)N([C@H](C)CO)C[C@H]2C)cc1 | 53 | 2
C[C@@H]1CCCCO[C@H](CN(C)S(=O)(=O)c2ccc(Cl)cc2)[C@H](C)CN([C@H](C)CO)C(=O)c2cc(N(C)C)ccc2O1 | 101* | -13 | T cruzi growth-2=104*;T cruzi growth-3=24;3T3 cytotox=14;NIH3T3 tox 2=-3
CC(C)CC#Cc1ccc2c(c1)O[C@H](CN(C)S(=O)(=O)c1cccc(F)c1)[C@@H](C)CN([C@H](C)CO)S2(=O)=O | 119* | 7 | T cruzi growth-2=101*;T cruzi growth-3=107*;3T3 cytotox=32;NIH3T3 tox 2=61*
SMILES | T cruzi growth-1 | C diff growth | others
CCNC(=O)C[C@@H]1CC[C@@H]2[C@H](COC[C@H](O)CN2C(=O)c2cccnc2)O1 | 64 | .
O=C(C[C@@H]1C[C@@H]2c3cc(NC(=O)Nc4ccccc4)ccc3O[C@@H]2[C@H](CO)O1)NCC1CC1 | 102* | 0 | T cruzi growth-2=-32;T cruzi growth-3=-7;3T3 cytotox=-31;NIH3T3 tox 2=-13
CCCNC(=O)N(C)C[C@H]1Oc2cc(C#Cc3ccccn3)ccc2S(=O)(=O)N([C@@H](C)CO)C[C@@H]1C | . | -3
O=C(C1CCC1)N1CCCCN2[C@H](CO)[C@@H](c3ccc(-c4cccc(F)c4)cc3)[C@H]2C1 | 37 | -18
C[C@@H]1CN([C@H](C)CO)C(=O)c2cc(C#CC3CCCCC3)cnc2O[C@H]1CN(C)S(=O)(=O)c1cccc(F)c1 | . | 14
C/C=C/c1ccc([C@@H]2[C@@H](CO)N3CCCCN(C(=O)Nc4ccc(F)cc4)C[C@@H]23)cc1 | 97* | 37 | T cruzi growth-2=108*;T cruzi growth-3=39;3T3 cytotox=17;NIH3T3 tox 2=74*
COc1cccc(S(=O)(=O)N(C)C[C@@H]2Oc3ncc(C#Cc4ccc(OC)c(OC)c4)cc3C(=O)N([C@H](C)CO)C[C@@H]2C)c1 | 60 | 4
C[C@@H]1CN([C@@H](C)CO)C(=O)c2cc(NC(=O)Nc3ccc4c(c3)OCO4)ccc2O[C@@H](C)CCCCO[C@@H]1CN(C)Cc1ccc(C(F)(F)F)cc1 | 94 | .
O=C(C[C@H]1CC[C@H]2[C@@H](COC[C@@H](O)CN2Cc2cccc(C(F)(F)F)c2)O1)NCc1ccc(Cl)cc1 | 125* | 45 | T cruzi growth-2=92;T cruzi growth-3=33;3T3 cytotox=8;NIH3T3 tox 2=87*
COc1ccc(-c2ccc([C@H]3[C@@H](C#N)N(C(=O)C4CC4)[C@@H]3CO)cc2)cc1 | 106* | -2 | T cruzi growth-2=61;T cruzi growth-3=56;3T3 cytotox=-7;NIH3T3 tox 2=37*
CCC(=O)N[C@@H]1CC[C@@H](CCNC(=O)Nc2ccc(C(F)(F)F)cc2)O[C@@H]1CO | 12 | .
C[C@@H]1CN([C@H](C)CO)C(=O)CCCn2cc(nn2)CO[C@@H]1CN(C)S(=O)(=O)c1ccc2ccccc2c1 | 34 | .
C[C@@H](NC(=O)C[C@@H]1CC[C@@H]2[C@H](COC[C@@H](O)CN2Cc2cc(F)ccc2F)O1)c1ccccc1 | 69 | 1

From PubChem BioAssay
